Each structure is given as a SMILES string. Values joined by “and” are separate entries in the source; they are usually repeats but may differ in a detail not shown here. Equal entries are not always repeated. In all, about 650,000 compounds went through this assay and about 6,800 (1%) were called active. This is one part of a sample in which actives are shown more often than they occur. Cut-off read from the data, not from the text of the source: active = activation above about 4.9%; inactive = the rest.

The target of this test is G-protein coupled receptor 151 (Homo sapiens) (UniProt Q8TDV0). Briefly: activators of human GPR151, primary screen, cell-based, PathHunter beta-arrestin, luminescence (AID 1508602).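 Note: 0% = median of compound wells and 100% = cells with positive control.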 The conditions noted are these: PathHunter beta-arrestin GPR151 cells, at 11.2 µM, active compounds read high.
Chain of G-protein coupled receptor 151 (Homo sapiens) (Q8TDV0 whole entry, looked up): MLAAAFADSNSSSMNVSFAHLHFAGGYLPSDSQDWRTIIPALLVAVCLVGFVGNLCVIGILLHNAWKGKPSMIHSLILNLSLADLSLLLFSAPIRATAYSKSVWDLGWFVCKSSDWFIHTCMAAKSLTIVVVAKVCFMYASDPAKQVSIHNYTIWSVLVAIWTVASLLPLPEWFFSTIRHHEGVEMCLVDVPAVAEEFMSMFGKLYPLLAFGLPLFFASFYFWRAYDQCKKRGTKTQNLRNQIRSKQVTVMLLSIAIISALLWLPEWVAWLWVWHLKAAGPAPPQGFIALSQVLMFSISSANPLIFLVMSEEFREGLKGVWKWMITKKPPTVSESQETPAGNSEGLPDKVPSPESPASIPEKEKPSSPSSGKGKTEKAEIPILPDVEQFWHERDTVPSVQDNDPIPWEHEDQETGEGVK
As for `O=C(/C=C/c1cccc([N+](=O)[O-])c1)Nn1c(-c2cccs2)nc2ccccc2c1=O`, the activation is 1.05% (inactive).

`CC1=C(C(=O)Nc2ccc(Cl)cc2)C(c2ccc([N+](=O)[O-])cc2)n2nnnc2N1` (stereo not drawn): the activation was 0.405% (inactive). Consider `COc1ccccc1C1C(C#N)=C(N)Oc2n[nH]c(-c3ccc4ccccc4c3)c21` (stereo not drawn), for which the activation is -0.23% (inactive). As for `CC12c3ccccc3C(c3ccccc31)C1C(=O)N(c3cccc(C(F)(F)F)c3)C(=O)C12` (stereo not drawn), the activation was 1.26% (inactive). As for `CCCn1c(=N)c(C(=O)NCc2ccc(C)cc2)cc2c(=O)n3ccccc3nc21`, the activation was 1.57% (inactive). Turning to `N#CCCCSc1nnc(-c2ccc(C#N)cc2)o1`, the activation was -0.162% (inactive). In the case of `CCN(CC)C(=O)C1CCCN(c2nc3ncnc(NCCc4ccc(OC)cc4)c3[nH]2)C1` (stereo not drawn), the activation was 0.885% (inactive).

For `CCOC(=O)c1ccc(-n2c(C)c(C)n3c4c(=O)n(CC)c(=O)n(C)c4nc23)cc1`, the activation was 1.57% (inactive).

Turning to `Cc1cccn2c(=O)c3cc(C(=O)NC4CCCCC4)c(=N)n(C4CCCCC4)c3nc12`, the activation is 5.92% (active). `Cc1c(N=C(Nc2ccccc2)Nc2ccccc2)c(=O)n(-c2ccccc2)n1C`: the activation was -0.384% (inactive). The figure for `O=C(NC(c1ccccc1)C(C(=O)c1ccccc1)C(=O)c1ccccc1)OCCc1ccccc1` (stereo not drawn) is -0.699% (inactive). The figure for `O=C(CC12CC3CC(CC(C3)C1)C2)Nc1ccc2oc(=O)ccc2c1` is 6.05% (active); for `CCNc1nc(NCC)nc(C(=O)O)n1` it is -0.247% (inactive); for `CCN(CC)S(=O)(=O)c1cccc(C(=O)N/N=C(\C)c2ccc(C#N)cc2)c1` it is -0.108% (inactive). On to `COc1cccc(N(C(=O)c2csnn2)C(C(=O)NC(C)(C)C)c2ccc(F)cc2)c1` (stereo not drawn), for which the activation was 0.396% (inactive). `CC(=O)c1ccc(-c2cnc3[nH]c(=O)n(C4CCCCC4)c3n2)s1`: the activation was -0.0776% (inactive).

For `COc1ccc(C(=O)Nc2ccc(S(=O)(=O)N(C)C3CCCCC3)cc2)cc1`, the activation is -0.159% (inactive). For the compound `CCCCCC(=O)N/N=C(/C)c1ccc(O)cc1O`, the activation was 7.91% (active). Regarding `CC1CCCC(NCc2c(C(=O)O)n(Cc3ccc(Cl)cc3)c3ccccc23)C1C` (stereo not drawn), the activation was 7.5% (active). On to `COC(=O)Cn1ncc2c3ccccc3n(Cc3cccc(Cl)c3)c2c1=O`, for which the activation was 4.95% (active).

Turning to `CCCCc1ccc2c(N)c(C(=O)Nc3ccc(C(=O)O)cc3)sc2n1`, the activation was -1.27% (inactive). On to `CCOC(=O)N1CCN(C(=O)CSc2nnc(-c3ccc(OC)cc3)o2)CC1`, for which the activation was -0.713% (inactive). As for `O=C(Cc1cccs1)Nn1c(-c2cccc([N+](=O)[O-])c2)nc2ccccc2c1=O`, the figure is 5.65% (active); as for `Cc1ccccc1C(=O)NNC(=O)c1ccc(NC(=O)C(C)C)cc1`, 1.54% (inactive); as for `C/C(N)=C1\C(=O)C(=O)N(C)C1c1ccccc1` (stereo not drawn), -1.33% (inactive). For `COCCNC(=O)c1cn(C[C@H]2CCCN(C(=O)c3conc3C)C2)nn1`, the activation was 1.06% (inactive). As for `COc1ccc(C(=O)Nc2sc3c(c2C(N)=O)CCCC3)cc1`, the figure is 5.12% (active); as for `COc1ccccc1C(=O)CN1CCN(S(=O)(=O)c2ccc(Cl)cc2)CC1`, 1.49% (inactive). For the compound `COP(=O)(OC)C(OC(=O)NC(=O)C(Cl)(Cl)Cl)c1ccccc1` (stereo not drawn), the activation was 0.583% (inactive).

Take `O=C(O)CC(NC(=O)c1ccccc1)c1ccc(F)cc1` (stereo not drawn): the activation was -0.457% (inactive). In the case of `COc1ccc(CCNC(=O)Cn2cnc3sc4c(c3c2=O)CCC4)cc1OC`, the activation is 0.328% (inactive). For the compound `CCOC(=O)Cc1csc(NC(=O)c2ccc(NC(=O)CC)cc2)n1`, the activation was -0.289% (inactive). As to `CC(O)Cn1c(N(C)C)nc2c1c(=O)[nH]c(=O)n2C` (stereo not drawn), the activation is -0.989% (inactive). In the case of `O=C(COc1ccc(Cl)cc1)Nc1ccc2oc(=O)ccc2c1`, the activation is 1.66% (inactive). The figure for `O=C(c1ccccc1)N1CCN(C2CC(=O)N(c3cc(Cl)cc(Cl)c3)C2=O)CC1` (stereo not drawn) is -0.358% (inactive). The figure for `CCOC(=O)Cn1c(CNC(=O)c2ccco2)nc2ccccc21` is -1.37% (inactive). Regarding `C=CCN1C(=O)CC(C(=O)OC)C12CCN(C1CCN(C(=O)OCC)CC1)CC2` (stereo not drawn), the activation is 12.8% (active). The figure for `Cc1ccc(C2=N/C(=C\c3cccc(Cl)c3)C(=O)O2)cc1` is -1.7% (inactive). Take `COC(=O)[C@@H]1CC[C@H](C)[C@@H](c2ccc(C)cc2)N1C(=O)c1ccc(/C=N/O[C@H](C)c2cn([C@@H]3COC[C@H]3O)nn2)cc1`: the activation was 7.09% (active). As to `CN1CCN(c2ccc(-c3nc4ccc(C(=O)NCc5ccccc5)cc4s3)cc2)CC1`, the activation was -0.195% (inactive).

As for `Cc1nc(SCC(=O)Nc2cccc3ccccc23)n[nH]1`, the activation is -0.295% (inactive). As for `Cc1ccc(S(=O)(=O)Cn2nnnc2CN2CCN(c3cccc(Cl)c3)CC2)cc1`, the activation is -0.91% (inactive). As for `COCCN1C(=O)CC(CC(=O)N2CCN(C)C[C@@H]2C(C)C)(c2cccc(OC)c2)C1=O` (stereo partly drawn), the activation was 1.08% (inactive).

As for `CCOc1ccc(C(=O)Nc2ccc(C(=O)OC)cc2)cc1[N+](=O)[O-]`, the activation was 1.51% (inactive).

`COc1cccc(CCNC(=O)CCc2nnc(COc3ccccc3)o2)c1`: the activation is -0.583% (inactive).

Take `CCOc1ccc(-c2cc(C(=O)NCCCN3CCN(C)CC3)c3ccccc3n2)cc1`: the activation was 2.73% (inactive).

Take `COCc1cc(C)c(C#N)c(N(C)C)n1`: the activation was 0.894% (inactive). `CC(C)=CCC/C(C)=C/C=N/Nc1ccc(S(N)(=O)=O)cc1[N+](=O)[O-]`: the activation is 1% (inactive). With `OCCC1CN(Cc2ccc3cc(F)ccc3n2)CCN1C1CCCC1` (stereo not drawn), the activation was 9.5% (active). On to `CCOC(=O)Cc1coc(NC(=O)c2ccc(Cl)cc2)n1`, for which the activation is 5.28% (active). Regarding `CCN1CCN(C(=O)c2cc3c(=O)n(C)c4ccccc4c3s2)CC1`, the activation was 0.989% (inactive). As to `COC(=O)C1=CN(Cc2ccc(F)cc2)C=C(C(=O)OC)C1c1ccc(OC)c(OC)c1`, the activation was -0.344% (inactive).

For `Nc1nc(SCc2cccc3ccccc23)c2[nH]cnc2n1`, the activation was -0.0695% (inactive). Consider `O=C1NC(=O)N(c2cccc(Br)c2)C(=O)/C1=C/c1cccc([N+](=O)[O-])c1`, for which the activation was 1.88% (inactive).

As to `Cc1ccc(Nc2nc(-c3ccccn3)cs2)cc1C`, the activation was 11.2% (active).

In the case of `CCCCC(=O)Nc1ccc(C(=O)N2CCN(c3ccccc3F)CC2)cc1`, the activation is 1.25% (inactive).

On to `O=C(O)CNC(=O)/C=C\c1ccc(Cl)cc1`, for which the activation is 0.187% (inactive). Consider `CCOC(=O)c1sc2nc(SCC(=O)NCc3ccccc3Cl)n(Cc3ccc(Cl)cc3)c(=O)c2c1C`, for which the activation was -0.0258% (inactive). For the compound `CCOC(=O)c1c(NC(=O)CSc2nc3ccccc3[nH]2)sc2c1CCC2`, the activation was -0.467% (inactive). As to `CC(C)c1ccc(NC(=O)/C=C/c2ccccc2Cl)cc1`, the activation was 1.13% (inactive). On to `CNC(=O)c1c(NC(=O)c2ccc(OC)cc2)sc2c1CCCCC2`, for which the activation is -1.51% (inactive). Regarding `CCOC(=O)c1c(NC(=O)CSc2nnc(CNC(=O)Cc3ccc(OC)cc3)n2-c2ccc(F)cc2)sc2c1CCCC2`, the activation is -0.665% (inactive). With `CCOC(=O)C1(Cc2cccc(OC)c2)CCCN(C(=O)COc2ccccc2OC)C1` (stereo not drawn), the activation was 2.47% (inactive). `CC1(c2ccc3ccccc3c2)NC(=O)N(CC(N)=O)C1=O` (stereo not drawn): the activation is -0.0365% (inactive).

Turning to `CCc1ccc(NS(=O)(=O)c2ccc(Cl)cc2)cc1`, the activation was 5.43% (active). For `CSC1=C(C#N)C(c2ccc(Cl)cc2Cl)CC(=O)N1` (stereo not drawn), the activation is -1.96% (inactive). As for `O=C(Nc1ccc2[nH]ncc2c1)N1CCCNCC1`, the activation was 5.34% (active). `O=C(O)c1ccc(Br)c(N2C(=O)c3cc(Cl)c(Cl)cc3C2=O)c1`: the activation was 0.176% (inactive). Turning to `CCOC(=O)c1cc2cc(-c3c(C(=O)OCC)oc4cc(O)cc(O)c4c3=O)ccc2o1`, the activation is 0.272% (inactive).

Regarding `CCN(CC)C(=O)Cn1ncc2c3ccccc3n(Cc3ccccc3)c2c1=O`, the activation was -0.284% (inactive).

Turning to `Cc1ccc(-c2csc(Nc3ccccc3)n2)c(C)c1`, the activation was 0.521% (inactive).

`Cc1ccccc1C(=O)NNC(=O)c1ccccc1F`: the activation was -3.61% (inactive). As for `COc1ccc(CNC2CCN(c3cccc(NC(=O)c4cccnc4)c3)CC2)cc1`, the figure is -0.19% (inactive); as for `Cc1nc(=S)[nH]c(C)c1CCC(=O)O`, 0.381% (inactive); as for `Cc1ccccc1CC1(CO)CCCN(Cc2ccncc2)C1` (stereo not drawn), 5.32% (active).

For `CCN(CC)c1nc(Nc2cc(OC)c(OC)c(OC)c2)nc(Nc2nc3ccccc3n2C)n1`, the activation is -0.32% (inactive). For the compound `COc1ccc(-c2noc(-c3ccccc3Cl)n2)cc1`, the activation was 6.08% (active). As for `CN1CCC[C@@H]1CCOC(C)(c1ccccc1)c1ccc(Cl)cc1` (stereo partly drawn), the activation is -2.7% (inactive) and 3.67% (inactive).

Turning to `CCOc1ccc(S(=O)(=O)N2CCN(c3ncccn3)CC2)c2cccnc12`, the activation is 3.78% (inactive). As for `COc1ccc2ccccc2c1CN1CCc2nnc(C(C)NC(=O)C(C)C)n2CC1` (stereo not drawn), the figure is 1.9% (inactive); as for `CCC1=C(C)c2cc3nc(C(=O)OCc4ccccc4)c(C)c-3c(C)n2C1C` (stereo not drawn), 5.68% (active).

Regarding `COc1cc(/C=C2/C(=N)N3N=C(CC(C)C)SC3=NC2=O)ccc1OC(=O)c1ccc(F)cc1`, the activation is -0.0343% (inactive). The figure for `Cn1c2ccccc2c2nnc(SCCCCC(=O)Nc3cccc4ccccc34)nc21` is -1.31% (inactive); for `NC(=O)c1ccccc1NS(=O)(=O)c1cc(C(=O)O)c(Cl)cc1Cl` it is 1.03% (inactive). The figure for `NC(=O)Cn1c(=O)n(CCCCC(=O)NCCc2ccccc2)c(=O)c2ccccc21` is -0.245% (inactive); for `Cc1ccc(-n2[nH]c(C)c(C=Nc3ccc(N=Cc4c(C)[nH]n(-c5ccc(C)c(C)c5)c4=O)cc3)c2=O)cc1C` it is 1.34% (inactive); for `O=C(Nc1cccc(Oc2ccc(C(=O)O)c(C(=O)O)c2)c1)c1cccs1` it is -1.23% (inactive). For `O=C1N[C@@H](Cc2ccccc2)C(=O)N2CCN(C(=O)c3ccc(OC(F)(F)F)cc3)C[C@H]12`, the activation is -1.02% (inactive).

With `CCOc1ccc(NC(=O)N2CCN(CC)CC2)cc1`, the activation is 5.53% (active).

In the case of `COc1ccc(CN(N=Nc2nonc2C)c2nonc2C)cc1`, the activation is -0.147% (inactive). For the compound `O=C1COc2cc(S(=O)(=O)CCC(=O)N3CCN(c4ccccc4F)CC3)ccc2N1`, the activation is 0.891% (inactive). On to `COCCCNCc1c(C(=O)O)n(Cc2ccccc2F)c2cc(OC)ccc12`, for which the activation is 1.64% (inactive). With `O=C(Nc1ccc(NC(=O)c2cccc3c(Br)cccc23)cc1)c1ccco1`, the activation was 34.7% (active).

The values above are taken from PubChem BioAssay AID1508602 (The Scripps Research Institute Molecular Screening Center, 2020).
